Reference: PubChem BioAssay
Calls of active or inactive are those of the source.

Key:
[1] = optical density shifts of acrAB sulA E. coli – strain DRC41, OD650, 48 h, E. coli filamentation inducer project, primary screen (AID 1152); conditions: higher = more signal, called active from +8 up or from −8 down;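 also: E. coli MC1000 strain DRC41 lacking acrAB efflux pump and sulA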
[2] = probe aLefty1 binding on compound microarray – biochemical, small-molecule microarray, 635/667 nm fluorescence, primary screen (AID 1153); conditions: higher = more signal;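 also: score merges spot fluorescence with signal-to-noise ratio from the scanned slide images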
[3] = plasmodial surface anion channel blockers, osmotic lysis – cell-based, P. falciparum Indochina, OD700, 1 h, primary screen (AID 1154); conditions: P. falciparum Indochina infected RBC osmotic lysis, higher = more signal, called active from +8 up or from −8 down
[4] = plasmodial surface anion channel blockers, osmotic lysis – cell-based, P. falciparum Indochina, OD700, 2 h, primary screen (AID 1155);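 also: lysis reports solute entry through the parasite surface anion channel PSAC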; conditions: P. falciparum Indochina infected erythrocytes, higher = more signal, called active from +8 up or from −8 down
[5] = changes in parasitized red cell lysis, either direction – P. falciparum Indochina, OD700, 3 h, PSAC antagonist project, primary screen (AID 1156); conditions: P. falciparum-infected erythrocytes, osmotic lysis, higher = more signal, called active from +8 up or from −8 down
[6] = plasmodial surface anion channel blockers, osmotic lysis – cell-based, P. falciparum Indochina, OD700, 18 h, primary screen (AID 1157); conditions: P. falciparum Indochina infected erythrocytes, osmotic lysis OD700, 18 h; higher = more signal, called active from +8 up or from −8 down
[7] = S6 kinase pathway phospho-S6 level changes – cell-based, A549, cytoblot, luminescence, serum-stimulated, primary screen (AID 1158); conditions: 5 h, higher = more signal;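 also: serum-stimulated A549 lung adenocarcinoma cells; signal is phosphorylated S6 detected by cytoblot immunostaining with HRP secondary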
[8] = biological target: NADPH oxidase 2 (Homo sapiens) (UniProt P04839); assay: compounds shifting NOX2 Amplex Red fluorescence – cell-based, HEK293-NOX2, PMA-stimulated, NOX inhibitor project, primary screen (AID 1159); conditions: 45 min, higher = more signal, called active from +8 up or from −8 down; also: test concentration not given here
[9] = biological target: NADPH oxidase 4 (Homo sapiens) (UniProt Q9NPH5); assay: compounds shifting NOX4 Amplex Red fluorescence – cell-based, HEK293-NOX4, tetracycline-induced, NOX inhibitor project, primary screen (AID 1160); conditions: HEK293-NOX4, Amplex Red H2O2 fluorescence, 45 min; higher = more signal, called active from +8 up or from −8 down
[10] = biological target: NADPH oxidase 5 (Homo sapiens) (UniProt Q96PH1); assay: compounds shifting NOX5 Amplex Red fluorescence – cell-based, HEK293-NOX5, NOX inhibitor project, primary screen (AID 1161); conditions: HEK293-NOX5, ionomycin, 45 min, higher = more signal
Sequence of NADPH oxidase 5 (Homo sapiens) (Q96PH1 whole entry, looked up): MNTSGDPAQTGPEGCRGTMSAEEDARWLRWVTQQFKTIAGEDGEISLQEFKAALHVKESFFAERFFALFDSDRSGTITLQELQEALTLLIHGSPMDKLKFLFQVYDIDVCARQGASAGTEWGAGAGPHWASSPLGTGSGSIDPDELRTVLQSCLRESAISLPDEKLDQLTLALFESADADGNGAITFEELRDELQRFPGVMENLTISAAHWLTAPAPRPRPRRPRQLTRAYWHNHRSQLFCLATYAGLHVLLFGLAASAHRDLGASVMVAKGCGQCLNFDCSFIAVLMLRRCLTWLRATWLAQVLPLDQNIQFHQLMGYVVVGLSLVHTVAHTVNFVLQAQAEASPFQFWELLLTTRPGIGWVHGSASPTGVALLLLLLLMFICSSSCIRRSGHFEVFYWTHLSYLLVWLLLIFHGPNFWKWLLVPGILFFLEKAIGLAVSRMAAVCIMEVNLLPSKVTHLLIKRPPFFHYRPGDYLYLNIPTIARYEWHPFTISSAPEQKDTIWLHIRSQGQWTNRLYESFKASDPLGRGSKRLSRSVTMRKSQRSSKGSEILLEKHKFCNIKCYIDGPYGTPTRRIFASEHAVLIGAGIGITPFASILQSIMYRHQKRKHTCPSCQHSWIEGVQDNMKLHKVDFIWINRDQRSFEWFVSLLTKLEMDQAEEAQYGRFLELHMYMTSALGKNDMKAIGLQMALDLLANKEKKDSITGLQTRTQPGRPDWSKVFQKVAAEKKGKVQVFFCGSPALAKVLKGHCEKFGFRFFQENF

Sequence of NADPH oxidase 2 (Homo sapiens) (P04839 whole entry, looked up): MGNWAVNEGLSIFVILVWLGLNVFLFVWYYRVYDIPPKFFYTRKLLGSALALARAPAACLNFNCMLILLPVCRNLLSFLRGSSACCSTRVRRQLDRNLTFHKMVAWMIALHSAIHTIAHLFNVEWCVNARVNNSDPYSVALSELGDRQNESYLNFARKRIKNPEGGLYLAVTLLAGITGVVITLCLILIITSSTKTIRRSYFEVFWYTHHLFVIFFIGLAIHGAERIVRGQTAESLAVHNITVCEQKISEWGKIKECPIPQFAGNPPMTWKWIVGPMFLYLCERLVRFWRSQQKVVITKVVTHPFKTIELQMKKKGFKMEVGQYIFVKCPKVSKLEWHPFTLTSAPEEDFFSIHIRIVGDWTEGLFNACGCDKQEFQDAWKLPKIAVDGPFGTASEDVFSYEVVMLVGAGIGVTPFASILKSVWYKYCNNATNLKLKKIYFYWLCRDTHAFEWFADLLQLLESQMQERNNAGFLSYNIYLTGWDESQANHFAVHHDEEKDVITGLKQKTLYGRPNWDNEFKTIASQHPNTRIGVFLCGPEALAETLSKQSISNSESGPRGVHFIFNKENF
Sequence of NADPH oxidase 4 (Homo sapiens) (Q9NPH5 whole entry, looked up): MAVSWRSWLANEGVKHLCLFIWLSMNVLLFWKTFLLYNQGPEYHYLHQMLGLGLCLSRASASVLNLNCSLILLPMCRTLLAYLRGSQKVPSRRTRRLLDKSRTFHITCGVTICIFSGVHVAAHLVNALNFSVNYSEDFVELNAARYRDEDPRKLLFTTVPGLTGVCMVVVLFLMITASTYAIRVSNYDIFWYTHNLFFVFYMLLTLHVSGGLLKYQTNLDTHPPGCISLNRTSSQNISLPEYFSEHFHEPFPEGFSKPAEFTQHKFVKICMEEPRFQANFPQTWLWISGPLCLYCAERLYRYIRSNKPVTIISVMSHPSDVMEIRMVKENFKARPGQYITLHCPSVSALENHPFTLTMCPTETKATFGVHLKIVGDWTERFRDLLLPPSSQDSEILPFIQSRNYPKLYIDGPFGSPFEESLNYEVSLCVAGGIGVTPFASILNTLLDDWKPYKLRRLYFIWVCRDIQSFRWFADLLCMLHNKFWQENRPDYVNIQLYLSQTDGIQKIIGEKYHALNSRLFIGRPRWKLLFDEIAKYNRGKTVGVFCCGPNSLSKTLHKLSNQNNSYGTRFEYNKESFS

Compound	z-score [1]	composite z-score [2]	z-score [3]	z-score [4]	z-score [5]	z-score [6]	z-score [7]	z-score [8]	z-score [9]	z-score [10]
O=C1NC(=O)C2C1C=CC(C(O)C(c1ccccc1)c1ccccc1)N2Nc1ccccn1 (stereo not given)	-0.332 (inactive)	0.228	0.186 (inactive)	0.829 (inactive)	0.156 (inactive)	0.853 (inactive)	-0.681	0.738 (inactive)	-2.13 (inactive)	-1.47
C=C(CCCC)C(=O)CC[C@H](OC(=O)c1ccccc1-c1ccccc1C(=O)O)c1cccc(OCCO)c1	-0.497 (inactive)	-0.147	8.46 (active)	1.77 (inactive)	1.97 (inactive)	0.478 (inactive)	-0.363	0.976 (inactive)	-0.462 (inactive)	-1.74
O=C1O[C@H](c2ccccc2)[C@H](c2ccccc2)N2[C@H]1[C@@H](C(=O)N1CCCCCCC1)[C@]1(C(=O)Nc3ccc(C#CCCO)cc31)[C@H]2c1ccc(O)cc1	1.48 (inactive)	3.06	1.01 (inactive)	-0.0898 (inactive)	0.0261 (inactive)	0.295 (inactive)	0.0374	1.28 (inactive)	0.892 (inactive)	1.38
COc1cccc(C)c1NC(=O)O[C@H]1[C@H](OC(=O)Nc2ccccc2)[C@@H](OC(=O)Nc2ccccc2)[C@@H](OC)O[C@@H]1CO	-0.818 (inactive)	0.26	3.02 (inactive)	0.121 (inactive)	0.376 (inactive)	0.421 (inactive)	0.249	-7.01 (inactive)	-1.26 (inactive)	-2.29
O=C1C2C=CC(C(O)C(c3ccccc3)c3ccccc3)N(Nc3ccccc3F)C2C(=O)N1c1ccccc1 (stereo not given)	-1.6 (inactive)	0.235	2.23 (inactive)	1.25 (inactive)	0.663 (inactive)	0.852 (inactive)	-0.799	-1.34 (inactive)	-2.28 (inactive)	-1.87
O=C/C=C/c1ccc(-c2ccccc2)cc1	1.06 (inactive)	-0.0186	2.39 (inactive)	-0.681 (inactive)	-0.103 (inactive)	-2.17 (inactive)	1.04	0.388 (inactive)	-1.85 (inactive)	0.605
[N-]=[N+]=Nc1ccccc1C[C@@]1(C(=O)NCC(O)CO)N=C(c2ccc(OCCCO)cc2)O[C@@H]1c1ccccc1N=[N+]=[N-] (stereo not given in full)	-0.193 (inactive)	-0.281	30.3 (active)	29.2 (active)	0.0029 (inactive)	8.12 (active)	0.191	-1.55 (inactive)	0.776 (inactive)	1.85
CCOC(=O)C[C@H]1[C@H](OC(=O)Cc2ccc3c(c2)OCO3)[C@@H](NC(=O)CC(C)C)c2cc(OCCCO)ccc2N1C(=O)c1ccc2ccccc2n1	0.685 (inactive)	0.0004	2.75 (inactive)	-1.19 (inactive)	-0.161 (inactive)	-2.54 (inactive)	0.806	0.0707 (inactive)	-0.356 (inactive)	-1.54
COCCOC(=O)N1C(=O)[C@@]2(c3cc(C#CCC(C(=O)OC)C(=O)OC)ccc31)[C@H](C(=O)N1CCc3cc(OC)c(OC)cc3C1)[C@H]1C(=O)O[C@H](c3ccccc3)[C@H](c3ccccc3)N1[C@@H]2c1ccccc1OCCO	1.25 (inactive)	-0.314	2.96 (inactive)	1.42 (inactive)	0.358 (inactive)	0.265 (inactive)	-0.0797	1.48 (inactive)	1.57 (inactive)	0.966
C=C(C(=O)CC[C@@H](OC(=O)c1cccnc1)c1cccc(OCCO)c1)C(C)C	1.35 (inactive)	-0.309	13.8 (active)	0.717 (inactive)	-0.204 (inactive)	-1.02 (inactive)	0.62	-0.967 (inactive)	-0.193 (inactive)	-1.84
C=C(CCCC)/C(=C/C[C@@H](OC(C)=O)c1cccc(OCCO)c1)c1cc(C(=O)OC)ccc1OC	0.198 (inactive)	-0.0969	17.4 (active)	3.45 (inactive)	1.42 (inactive)	1.02 (inactive)	0.0322	-2.13 (inactive)	-1.16 (inactive)	-1.88
Cc1ccc(S[C@]2(C(=O)NCC(C)C)CC(=O)N(C(C)C)[C@@H]2c2ccc(CO)cc2I)cc1	0.746 (inactive)	0.245	4.28 (inactive)	0.965 (inactive)	0.504 (inactive)	0.279 (inactive)	0.363	2.02 (inactive)	-0.511 (inactive)	1.9
CCCCN1CC=CC23O[C@@H]4/C=C\CCC(C)OC(=O)C4[C@H]2C(=O)N(CCO)[C@@H]3C1=O (stereo not given in full)	1.36 (inactive)	-0.386	2.6 (inactive)	0.254 (inactive)	0.336 (inactive)	0.479 (inactive)	0.7	1.01 (inactive)	0.416 (inactive)	2.29
COCCOC(=O)N1C(=O)[C@@]2(c3cc(C#CCCO)ccc31)[C@H](C(=O)N1CCN(c3ncccn3)CC1)[C@H]1C(=O)O[C@H](c3ccccc3)[C@H](c3ccccc3)N1[C@@H]2c1ccc(OCCO)cc1	-0.862 (inactive)	0.197	11.4 (active)	3.12 (inactive)	0.72 (inactive)	1.39 (inactive)	-0.633	1.45 (inactive)	0.709 (inactive)	1.21
C=CCNC(=O)[C@@H]1[C@H]2C(=O)O[C@H](c3ccccc3)[C@H](c3ccccc3)N2[C@H](c2ccc(OCCO)cc2)[C@@]12C(=O)Nc1ccc(C#CC3=CCCCC3)cc12	-0.874 (inactive)	-0.21	2.81 (inactive)	1.98 (inactive)	-0.306 (inactive)	1.87 (inactive)	-0.474	1.38 (inactive)	-0.894 (inactive)	1.56
COc1ccc(CCNC(=O)[C@@H]2c3ccccc3C(=O)N(Cc3cc(F)cc(C(F)(F)F)c3)[C@H]2c2ccc(CO)cc2)cc1	0.799 (inactive)	0.659	3.5 (inactive)	0.69 (inactive)	0.563 (inactive)	0.0614 (inactive)	-0.155	-2.4 (inactive)	-0.0983 (inactive)	-2.21
COC(=O)C(CC#Cc1ccc2c(c1)[C@]1(C(=O)N2)[C@H](C(=O)N2CCN(c3ncccn3)CC2)[C@H]2C(=O)O[C@H](c3ccccc3)[C@H](c3ccccc3)N2[C@@H]1c1ccc(O)cc1)C(=O)OC	-0.442 (inactive)	1.93	1.85 (inactive)	0.89 (inactive)	0.804 (inactive)	0.0729 (inactive)	-0.339	1.52 (inactive)	-0.566 (inactive)	0.665
C=CCC(OC(C)=O)[C@@H]1[C@@H](N(Cc2ccc(-c3ccccc3)cc2)C(=O)Cc2ccc(OC)cc2)c2cc(OCCCO)ccc2N1C(=O)Cc1ccc(OC)cc1 (stereo not given in full)	-0.92 (inactive)	0.299	3.76 (inactive)	-0.313 (inactive)	0.167 (inactive)	0.141 (inactive)	0.518	-3.55 (inactive)	0.194 (inactive)	-0.0291
COC(=O)[C@@]1(Cc2ccccc2)[C@H]2c3cc(C(=O)N(C)C)n(Cc4ccc(Cl)c(C(F)(F)F)c4)c3C[C@H]2CN1C(=O)c1ccccc1	-2.34 (inactive)	0.936	2.46 (inactive)	0.943 (inactive)	0.453 (inactive)	1.18 (inactive)	-0.114	0.0852 (inactive)	-0.895 (inactive)	-1.92
C=C(COC)C(=O)CC[C@H](OC(C)=O)c1ccc(CO)o1	0.82 (inactive)	-0.0061	0.421 (inactive)	0.112 (inactive)	-0.0728 (inactive)	-1.12 (inactive)	0.555	-1.04 (inactive)	-0.207 (inactive)	-1.31
COCCCNC(=O)[C@@]1(Cc2ccccc2I)c2ccccc2C(=O)N(Cc2ccccc2OC)[C@H]1c1ccc(CO)cc1	0.567 (inactive)	-0.164	10.1 (active)	1.27 (inactive)	1.73 (inactive)	0.576 (inactive)	-0.0483	-1.68 (inactive)	0.642 (inactive)	-1.19
CC(C)c1ccc(NN2C(C(O)C(C)c3ccccc3)C=CC3C(=O)N(c4ccccc4)C(=O)C32)cc1 (stereo not given)	-1.78 (inactive)	1.24	0.187 (inactive)	0.433 (inactive)	0.215 (inactive)	0.998 (inactive)	-1.44	-0.818 (inactive)	-2.63 (inactive)	-4.03
CCCCC(=C=CC[C@H](O)c1cccc(OCCO)c1)C[C@H](O)c1cc(Cl)cc(Cl)c1O	0.513 (inactive)	0.0999	22 (active)	5.56 (inactive)	0.718 (inactive)	1.48 (inactive)	0.295	-2.45 (inactive)	-1.46 (inactive)	-2.02
COC(=O)c1c2oc(c1C(=O)OC)C(=O)N[C@H](Cc1ccccc1)Cn1cc(nn1)C1(CCCCC1)NC(=O)N[C@H](CO)CC2	2.53 (inactive)	-0.104	0.96 (inactive)	0.166 (inactive)	0.789 (inactive)	0.286 (inactive)	0.274	-0.0295 (inactive)	1.77 (inactive)	0.431
O=C1c2ccccc2[C@@]2(Cc3ccccc3N(CC(F)(F)F)C2=O)[C@H](c2ccc(CO)cc2)N1Cc1ccccc1	-0.98 (inactive)	-0.0626	-0.0567 (inactive)	-0.992 (inactive)	0.11 (inactive)	-1.93 (inactive)	2.33	-2.06 (inactive)	-2.39 (inactive)	-2.36
C=C(COC)C(=O)CC[C@@H](OC(=O)c1ccccc1-c1ccccc1C(=O)O)c1ccccc1OCCO	-0.564 (inactive)	-0.103	5.01 (inactive)	0.281 (inactive)	1.03 (inactive)	-0.209 (inactive)	-0.813	0.26 (inactive)	-0.182 (inactive)	-0.933
